The whole screen tested about 5,500 compounds, of which about 2,000 (36%) were called active. Another 18% or so got no clear call; they are omitted. Cut-off read from the data, not from the text of the source: active = normalized growth mostly below about 0.91 (no sharp cut-off); inconclusive = no clear call, values can overlap the other calls; inactive = mostly above about 0.92. The list shows a part of the results.
Experiment: chemical genetic growth profiling, strain panel (AID 1159580);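 note: tested at 20 µM; growth read once vehicle control cultures reached saturation at 30 °C; 1 = growth at the plate median or of vehicle wells; lower values mean less growth of the strain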
Settings: S. cerevisiae deletion strains, growth OD

Measured: normalized growth

COC1C(O)C(C)OC(O[C@H]2CC[C@]3(C=O)C4C(CC[C@]3(O)C2)[C@@]2(O)CC[C@H](C3=CC(=O)OC3)[C@@]2(C)C[C@H]4O)C1O (stereo not given in full)
inactive: locus YHR030C, strain SLT2, stronger effect = lower value 1.07 | locus YHR079C, strain IRE1, stronger effect = lower value 1.08 | locus YJL095W, strain BCK1, stronger effect = lower value 1.04 | locus YJR066W, strain TOR1, stronger effect = lower value 0.979 | locus YLR113W, strain HOG1, stronger effect = lower value 0.968 | locus YNL183C, strain NPR1, stronger effect = lower value 0.988 | locus YOR231W, strain MKK1, stronger effect = lower value 1.01 | locus YPL256C, strain CLN2, stronger effect = lower value 1.12

COC1CC(OC2CCC3(C)C(CCC4C3CCC3(C)C(C5=CC(=O)OC5)C(OC(C)=O)CC43O)C2)OC(C)C1O (stereo not given)
inactive: locus YAL021C, strain ccr4, stronger effect = lower value 0.998 | locus YAL026C, strain drs2, stronger effect = lower value 1.02 | locus YAL030W, strain snc1, stronger effect = lower value 1.01 | locus YBL061C, strain skt5, stronger effect = lower value 1.02 | locus YBR009C, strain hhf1, stronger effect = lower value 1.02 | locus YBR023C, strain chs3, stronger effect = lower value 1.02 | locus YBR171W, strain sec66, stronger effect = lower value 1.03 | locus YBR231C, strain swc5, stronger effect = lower value 1.02 | locus YBR279W, strain paf1, stronger effect = lower value 1.01 | locus YCL011C, strain gbp2, stronger effect = lower value 1.02 | locus YCL016C, strain dcc1, stronger effect = lower value 1.01 | locus YCL061C, strain MRC1, stronger effect = lower value 1.02 | locus YCL069W, strain vba3, stronger effect = lower value 1.02 | locus YCR088W, strain abp1, stronger effect = lower value 1.02 | locus YDL005C, strain med2, stronger effect = lower value 1.03 | locus YDL040C, strain nat1, stronger effect = lower value 1.01 | locus YDR001C, strain nth1, stronger effect = lower value 1.02 | locus YDR069C, strain doa4, stronger effect = lower value 1.01 | locus YDR137W, strain rgp1, stronger effect = lower value 1 | locus YDR159W, strain sac3, stronger effect = lower value 1.04 | locus YDR195W, strain ref2 1.03 | locus YDR297W, strain sur2, stronger effect = lower value 1.03 | locus YDR334W, strain swr1, stronger effect = lower value 1.03 | locus YDR335W, strain msn5, stronger effect = lower value 1.03 | locus YDR392W, strain spt3, stronger effect = lower value 0.984 | locus YEL003W, strain gim4, stronger effect = lower value 1.02 | locus YEL037C, strain rad23, stronger effect = lower value 1.02 | locus YEL061C, strain CIN8 (second series), stronger effect = lower value 1.02 | locus YER015W, strain faa2, stronger effect = lower value 1.02 | locus YER016W, strain bim1, stronger effect = lower value 1.02 | locus YER111C, strain swi4, stronger effect = lower value 1.03 | locus YER155C, strain BEM2 (second series), stronger effect = lower value 1.03 | locus YFR010W, strain ubp6, stronger effect = lower value 1.03 | locus YGL167C, strain pmr1, stronger effect = lower value 1.02 | locus YGL173C, strain kem1, stronger effect = lower value 1.03 | locus YGL227W, strain vid30, stronger effect = lower value 1.02 | locus YGL240W, strain doc1, stronger effect = lower value 1.01 | locus YGL253W, strain hxk2, stronger effect = lower value 1.03 | locus YHR013C, strain ard1, stronger effect = lower value 1.03 | locus YHR027C, strain rpn1, stronger effect = lower value 1.03 | locus YHR142W, strain chs7, stronger effect = lower value 1.02 | locus YJL092W, strain hpr5, stronger effect = lower value 1.03 | locus YJL095W, strain BCK1 (second series), stronger effect = lower value 1.01 | locus YJL115W, strain asf1, stronger effect = lower value 1.03 | locus YJL129C, strain trk1, stronger effect = lower value 1.02 | locus YJL154C, strain vps35, stronger effect = lower value 1.02 | locus YJL164C, strain tpk1, stronger effect = lower value 1 | locus YJL166W, strain qcr8, stronger effect = lower value 1.03 | locus YJL187C, strain SWE1, stronger effect = lower value 1.01 | locus YKL160W, strain elf1, stronger effect = lower value 1.01 | locus YKR026C, strain gcn3, stronger effect = lower value 1.02 | locus YKR091W, strain srl3, stronger effect = lower value 1.01 | locus YLL001W, strain dnm1, stronger effect = lower value 1.02 | locus YLL026W, stronger effect = lower value 1.02 | locus YLL041C, strain sdh2, stronger effect = lower value 1.02 | locus YLR027C, strain aat2, stronger effect = lower value 1.01 | locus YLR221C, strain rsa3, stronger effect = lower value 1.03 | locus YLR258W, strain gsy2, stronger effect = lower value 1.01 | locus YLR262C, strain YPT6 (second series), stronger effect = lower value 1.04 | locus YLR320W, strain mms22, stronger effect = lower value 1.01 | locus YLR342W, strain FKS1, stronger effect = lower value 1.02 | locus YLR357W, strain rsc2, stronger effect = lower value 1.06 | locus YLR370C, strain arc18, stronger effect = lower value 1.02 | locus YLR384C, strain iki3, stronger effect = lower value 1.02 | locus YML120C, strain ndi1, stronger effect = lower value 1.01 | locus YMR058W, strain fet3, stronger effect = lower value 1.04 | locus YMR125W, strain sto1, stronger effect = lower value 1.02 | locus YMR129W, stronger effect = lower value 1.01 | locus YMR205C, strain PFK2, stronger effect = lower value 1.01 | locus YMR231W, strain pep5, stronger effect = lower value 1.02 | locus YNL071W, strain lat1, stronger effect = lower value 1.02 | locus YNL209W, strain ssb2, stronger effect = lower value 1.01 | locus YNL248C, strain rpa49, stronger effect = lower value 0.939 | locus YNL322C, strain KRE1 (second series), stronger effect = lower value 1.03 | locus YNR049C, strain mso1, stronger effect = lower value 1.01 | locus YOR001W, strain rrp6, stronger effect = lower value 1.02 | locus YOR070C, strain gyp1, stronger effect = lower value 1.03 | locus YOR080W, strain dia2, stronger effect = lower value 1.02 | locus YOR083W, strain WHI5, stronger effect = lower value 1 | locus YOR106W, strain vam3, stronger effect = lower value 1.01 | locus YOR265W, strain rbl2, stronger effect = lower value 1.01 | locus YOR270C, strain vph1, stronger effect = lower value 1.02 | locus YOR290C, strain snf2, stronger effect = lower value 0.986 | locus YPL051W, strain arl3, stronger effect = lower value 1.01 | locus YPL078C, strain atp4, stronger effect = lower value 1.01 | locus YPL106C, strain sse1, stronger effect = lower value 1.01 | locus YPL240C, strain hsp82, stronger effect = lower value 1.02

Source: PubChem BioAssay AID1159580 (chemical genetic matrix, 2015)
